The values below come from PubChem BioAssay (EPA / NIEHS).

Several values for one entry are separate records, joined by “and”; a condition that tells them apart may be missing. Equal values may be shown once. Activity calls are given as the source filed them. How the source made its calls: active means hit-call score of the fitted dose curve at least 0.9, where 1 is the maximum; inactive means score below 0.9.

What is called AC50 is the midpoint of the concentration-response curve, whichever way the signal moves.

Read-out in the test: urokinase plasminogen activator (uPA), PLAU (gene 5328)
Nature of the test: BSK_KF3CT_uPA: BioMAP Diversity Plus: KF3CT Assay for urokinase plasminogen activator (uPA) Biomarker Activity (AID 2283075). Conditions: primary human keratinocytes with fibroblasts; actives raise or lower the signal. Here is the method:
BSK_KF3CT is a cell-based, multiplexed-readout assay that uses keratinocytes and foreskin fibroblasts, a human skin primary cell co-culture, with measurements taken at 24 hours after chemical dosing in a 96-well plate.BSK_KF3CTA is an assay component measured in the BSK_KF3CT assay. It measures uPA antibody related to regulation of gene expression using ELISA technology.Data from the assay component BSK_KF3CTA was analyzed into 1 assay endpoint. This assay endpoint, BSK_KF3CTA, was analyzed with bidirectional fitting relative to DMSO as the negative control and baseline of activity. Using a type of binding reporter, gain or loss-of-signal activity can be used to understand changes in the signaling as they relate to the gene PLAU. Furthermore, this assay endpoint can be referred to as a primary readout, because this assay has produced multiple assay endpoints where this one serves a signaling function. To generalize the intended target to other relatable targets, this assay endpoint is annotated to the protease intended target family, where the subfamily is serine protease.
The levels of cell surface (or secreted, indicated by the prefix "s") biomarker endpoints were measured by ELISA. Overt cytotoxicity to cells in confluent adherent cultures (all systems other than the BT system) was assessed by measuring total protein levels using sulforhodamine B (SRB) staining in parallel cultures at the time of biomarker measurements, indicated as SRB endpoints. For proliferation assays for adherent cell types, individual cell types are cultured at sub-confluence and relative cell numbers quantified by SRB staining at time points optimized for each system (48 h: 3C and CASM3C systems; 72 h: BT and HDF3CGF systems; 96 h: SAg system). SRB was performed by staining cells with 0.1% SRB after fixation with 10% TCA and reading wells at 560 nm.Viability and proliferation of PBMC (T cells) was quantified by Alamar Blue reduction for the SAg and BT systems. For PBMC viability (referred to as PBMC Cytotoxicity within the assay endpoint names), cells were plated (75,000/well in a 96-well plate) and then chemical samples added for 1 h before addition of activators, SEB and TSST-1 (20 ng/mL final concentration each). Cells were incubated for 90 h. Then, Alamar Blue (20 uL/well) (Invitrogen, Cat DAL1100) was added for 6 h, and the plates were read with a fluorescence microplate reader at 546/580 nm (excitation/emission). For PBMC proliferation, cells were plated and activated as above but incubated for only 16 h prior to addition of Alamar Blue. Plates were read after 6 h.
Consider `C=C(C)C(=O)OCCC(F)(F)C(F)(F)C(F)(F)C(F)(F)C(F)(C(F)(F)F)C(F)(F)F`, for which the result was inactive.
Consider `CS(C)(=O)=O`, for which the result was inactive.
The same measure, in the same setting: the entry for `O=C(O)C(F)(F)C(F)(F)C(F)F` is “inactive”.
`OCC(F)(F)C(F)(F)C(F)(F)F`: the outcome was inactive.
Same read-out and setting: the entry for `O=C(O)C(F)(F)C(F)(F)C(F)(F)F` is “inactive”; for `N=C(N)C(F)(F)C(F)(F)C(F)(F)C(F)(F)C(F)(F)C(F)(F)C(F)(F)F` it is “inactive”.
On the same count and under the same terms, in the case of `OCC(F)(F)C(F)(F)C(F)(F)C(F)F` it was “inactive”; in that of `CCN(CC)c1ccc2c(C)cc(=O)oc2c1`, “inactive”.
On the same count and under the same terms, the entry for `CCc1ccc(C(c2ccc(CC)cc2)C(Cl)Cl)cc1` is “inactive”; for `C=C(C)C(=O)OCC(F)(F)C(F)(F)C(F)(F)C(F)(F)C(F)(F)C(F)(F)C(F)(F)F` it is “inactive”.
`CCCCCCCCC(F)(F)C(F)(F)C(F)(F)C(F)(F)C(F)(F)C(F)(F)F`: the outcome was inactive.
For `O=C(O)C(F)(F)C(F)(F)C(F)(F)C(F)(F)C(F)(F)C(F)(F)C(F)(F)C(F)(F)C(F)(F)C(F)F`, the concentration at half-maximal activity (AC50) is 47.5 µM (active) and 54.1 µM (active).
Take `CCO[Si](CCC(F)(F)C(F)(F)C(F)(F)C(F)(F)C(F)(F)C(F)(F)F)(OCC)OCC`: the outcome was inactive.
The same measure, in the same setting: the entry for `OCC(F)(F)C(F)(F)C(F)(F)C(F)(F)C(F)(F)C(F)F` is “inactive”.
As to `FC(F)(I)C(F)(F)C(F)(F)C(F)(F)I`, the AC50 is 49.5 µM (active) and 45.8 µM (active) and 54 µM (active).
On to `CCCCCCCOC(=O)c1ccccc1C(=O)OCCCCCCC`, for which the result was inactive.
The same measure, in the same setting: the entry for `O=C(O)C(F)(F)C(F)(F)C(F)(F)C(F)(F)F` is “inactive”.
On the same count and under the same terms, in the case of `Oc1ccc(Nc2ccccc2)cc1` it was “inactive”.
`O=C(O)C(F)(F)C(F)(F)C(F)(F)C(F)(F)C(F)(F)C(F)(F)C(F)(F)C(F)(F)Cl`: the AC50 was 47.8 µM (active) and 47.2 µM (active).
For the compound `O=C(O)C(F)(OC(F)(F)C(F)(OC(F)(F)C(F)(F)C(F)(F)F)C(F)(F)F)C(F)(F)F` (stereo not given), the outcome was inactive.
The same measure, in the same setting: the entry for `C=CC(F)(F)C(F)(F)C(F)(F)C(F)(F)C(F)(F)C(F)(F)C(F)(F)C(F)(F)C=C` is “inactive”; for `C=CC(F)(F)C(F)(F)C(F)(F)C(F)(F)C(F)(F)C(F)(F)C(F)(F)C(F)(F)F` it is “inactive”.
The same measure, in the same setting: in the case of `CCCCCCC(C)OC(=O)CCCCC(=O)OC(C)CCCCCC` (stereo not given) it was “inactive”.
Same read-out and setting: the entry for `O=C(CC(=O)C(F)(F)C(F)(F)F)C(F)(F)F` is “inactive”; for `C=C(C)C(=O)OCC(F)(F)C(F)(F)C(F)(F)F` it is “inactive”.
`CC(CCl)OP(=O)(OC(C)CCl)OC(C)CCl` (stereo not given): the outcome was inactive.
In the case of `CC(C)(C)C(=O)CC(=O)C(F)(F)C(F)(F)C(F)(F)F`, the result was inactive.
Regarding `O=C(O)C(F)(F)C(F)(F)OC(F)(F)F`, the result was inactive.
Same read-out and setting: in the case of `FC(F)(F)C(F)(F)C(F)(F)C(F)(F)C(F)(F)C(F)(F)C(F)(F)C(F)(F)CCS` it was “inactive”.
`CCCCNc1ccccc1`: the result was inactive.
Regarding `FC(F)(F)C(F)(F)C(F)(F)C(F)(F)C(F)(F)C(F)(F)CC1CO1` (stereo not given), the result was inactive.
Still for that read-out and setting: in the case of `FC(F)(F)C(F)(F)C(F)(F)C(F)(F)C(F)(F)C(F)(F)C(F)(F)I` it was “inactive”; in that of `Nc1ccc([N+](=O)[O-])cc1O`, “inactive”; in that of `FC(F)(F)C(F)(F)CNCC(F)(F)C(F)(F)F`, “inactive”.
As for `C=CC(=O)OCC(F)(F)C(F)(F)C(F)(F)C(F)(F)COC(=O)C=C`, the AC50 was 33.8 µM (active) and 37 µM (active).
Consider `COC(=O)CCC(F)(F)C(F)(F)C(F)(F)C(F)(F)F`, for which the outcome was inactive.
Same read-out and setting: the entry for `O=C(O)C(F)(F)C(F)(F)C(F)(F)C(F)(F)C(F)(F)C(F)(F)C(F)(F)C(F)(F)C(F)(F)C(F)(F)C(F)(F)C(F)(F)F` is “inactive”.
Turning to `CCCCCCOC(=O)c1ccccc1O`, the outcome was inactive.
Same read-out and setting: the entry for `FC1CC(F)(F)C(F)(F)C1(F)F` (stereo not given) is “inactive”; for `FC(F)(F)C(F)(F)C(F)(F)N(C(F)(F)C(F)(F)C(F)(F)F)C(F)(F)C(F)(F)C(F)(F)F` it is “inactive”.
